Assay outcomes from PubChem.
Giardia FBPA inh: blocks Giardia fructose-bisphosphate aldolase activity | purified Giardia FBPA | Potency, µM (top dose mostly 59.6 µM), for inactives: at the highest dose activity, negative = inhibition, hits mostly inhibitors | 0.71% of 290,000 active | A8B2U2; also: potency is read from the fitted curve at half-maximal effect; % is scaled to controls: 0 for no effect and ±100 for the full control effect; nearly all actives have a fitted effect of over 55% in size
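Giardia FBPA (40 nM reagent) was preincubated 10 min at RT with compound (up to 57.5 uM final), then substrate plus GAPDH/TPI/NAD/arsenate coupling system with diaphorase/resazurin was added; resorufin fluorescence (525/598 nm) was read after 20 min.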
LmPK inh: blocks Leishmania mexicana pyruvate kinase activity; Q27686; purified LmPK, Kinase-Glo ATP luminescence, 1 h; Potency, µM (titrated, usually from 57.5 µM), for the others: at the top dose activity change, negative = inhibition, actives largely listed as inhibitors; 0.37% of 290,000 active; AID 1721; also: potency is read from the fitted curve at half-maximal effect; % is scaled to controls: 0 for no effect and ±100 for the full control effect
Target sequence (Q27686 whole entry, looked up): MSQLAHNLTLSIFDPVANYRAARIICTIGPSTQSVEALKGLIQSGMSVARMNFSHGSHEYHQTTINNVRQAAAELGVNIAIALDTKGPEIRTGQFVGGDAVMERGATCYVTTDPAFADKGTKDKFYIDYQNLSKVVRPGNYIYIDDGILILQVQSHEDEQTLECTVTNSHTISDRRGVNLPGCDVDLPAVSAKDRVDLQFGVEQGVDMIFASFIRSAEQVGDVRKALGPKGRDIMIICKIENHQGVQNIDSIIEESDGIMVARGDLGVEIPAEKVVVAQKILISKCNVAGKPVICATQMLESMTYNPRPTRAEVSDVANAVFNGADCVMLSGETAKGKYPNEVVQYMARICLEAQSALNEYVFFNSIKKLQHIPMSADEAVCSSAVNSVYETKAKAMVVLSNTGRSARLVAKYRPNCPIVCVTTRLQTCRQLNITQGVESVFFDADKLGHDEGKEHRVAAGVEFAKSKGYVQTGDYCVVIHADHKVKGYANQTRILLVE
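qHTS format; LmPK 0.1 nM; substrates PEP 0.5 mM and ADP 0.1 mM. One-hour room-temperature incubation, then coupled luciferase luminescence; 0.5 nM enzyme wells mark activation.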
Shiga inhibitor: blocks Shiga toxin action in Vero cells; Vero cells, Shiga toxin protein synthesis inhibition reporter; inhibition, % at 38.7 µM; 9.2% of 290,000 active; AID 2315; in the data active = inhibition mostly above about 28%, no sharp cut-off; inactive = mostly below about 43%; also: 0% is about no effect
NS1 inh: inhibitors of influenza NS1 protein function. Potency, µM (highest dose often 46.1 µM), without a hit: at the top dose activity, positive = more growth. 0.4% of 270,000 active; calls by dose curve; also: potency is read from the fitted curve at half-maximal effect; actives are rising curves; nearly all actives have a fitted effect of over 50% in size
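In this qHTS, NS1 from influenza A is expressed in budding yeast, where it slows growth. Cells are switched from glucose to 2% galactose medium (pH 6.0, -URA), treated with compound, and growth recovery is read at OD600.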
Cycloheximide cs: counter-screen for Shiga toxin inhibitors: cycloheximide protein synthesis inhibition. cell reporter, cycloheximide protein synthesis inhibition counterscreen. max response, %. 12% of 300,000 active; in the data active = max response mostly above about 13%, no sharp cut-off; inactive = mostly below about 14%; also: read at 38.3 µM for the half of the compounds with a filed dose; 0% is about no effect
* marks the source's active call; other numbers are inactive results; ? = inconclusive; / = not tested or not shown; + = active, no number; [ ] = another dose, or the depositor's remark. Only some compounds are listed: those with a hit (about 14% of all), similar ones and a draw of the others. Unless noted, calls follow the shape of the dose curve; as a rule, active = well fitted curve in the direction sought with a large enough effect; inconclusive = small, poorly fitted or top-dose-only effect, or another doubt; inactive = no such curve, though single readings can be large; an effect the other way counts as inactive or inconclusive.

SMILES	Giardia FBPA inh	LmPK inh	Shiga inhibitor	NS1 inh	Cycloheximide cs
Cc1ccc(-n2c(C)nc3ccccc3c2=O)c(C)c1	-6.7%	0.7%	-4.2	-0.1%	-1.3
COc1ccc(CN2CCN(C(C)C(=O)NC(C)c3ccc(F)cc3)CC2)cc1F (stereo unspecified)	-6.2%	-2.1%	-7.5	11.4%	-11.2
Nc1nonc1C(=O)OCC(=O)c1ccc(Cl)cc1	6.2%	4.0%	-10.4	0.6%	-2.6
Cc1ccc(-c2ccc(C(=O)NCCCNC(=O)c3cnccn3)o2)cc1Cl	3.7%	-0.8%	5.5	-1.7%	8.9
Cc1ccc(-c2nc3cc(NC(=O)C(C)C)ccc3o2)cc1	0.3%	-0.2%	95.2*	-1.3%	72.9*
Cc1ccc2c(C)c(C(=O)Nc3cccnc3)oc2c1	1.3%	-0.1%	-5.2	-6.3%	20.0
COc1cccc(N2C(=O)C(CC(=O)Nc3ccc(F)cc3)N(C3CCCCC3)C2=O)c1 (stereo unspecified)	-3.7%	-9.7%	-3.3	-10.3%	-2.0
O=C(NCc1ccco1)c1csc2c1CCCCC2	-6.8%	1.2%	19.3	-8.4%	22.1*
CCc1ccc2nc(N(CCCN(C)C)C(=O)c3ccc(S(=O)(=O)N4CCCC4)cc3)sc2c1	/	0.4%	-4.0	-1.8%	1.2
COC(=O)C1(C(=O)OC)CC2=C[C@H](CC2=O)Cc2ccccc2[C@@H]1C[N+](=O)[O-]	-2.2%	/	/	/	/
COc1ccc(CCNC(=O)c2cc(COc3c(F)cccc3F)on2)c(OC)c1	2.8%	7.7%	70.0*	-32.8%	37.2*
CCCn1c(C(C)Nc2nc(C)cs2)nc2cc(Cl)c(Cl)cc21 (stereo unspecified)	-7.0%	-2.6%	-4.8	12.2%	-2.5
CCCn1cc(SCC(=O)NCC2CCCO2)c2ccccc21 (stereo unspecified)	-0.1%	-1.1%	42.4*	-12.3%	24.9*
CCn1cc(C(=O)N2CCCC2)c(=O)c2cc(S(=O)(=O)N3CC(C)CC(C)C3)ccc21 (stereo unspecified)	-4.9%	-1.7%	-6.8	7.6%	-5.4
CSc1cccc(NC(=O)CN(C)S(=O)(=O)c2ccccc2)c1	0.4%	-3.9%	18.2	-5.1%	17.9*
CCOC(=O)Cc1c(C)[nH]n(-c2ccccc2)c1=O	-5.0%	1.0%	5.4	3.5%	4.1
O=C(NCCCN1CCCC1=O)C(=O)NCC1OCCCN1S(=O)(=O)c1cc(F)ccc1F (stereo unspecified)	/	-1.9%	-8.1	9.5%	1.4
O=C(Nc1nc2ccccc2[nH]1)C1CC1	-2.4%	-9.5%	44.6	/	22.6*
COc1ccccc1OCC(=O)NC1CCCCCC1	3.3%	-1.5%	41.7*	-45.1%	21.8*
CC(=O)C1C(=O)c2c(cccc2[N+](=O)[O-])C1=Nc1ccc(S(N)(=O)=O)cc1 (stereo unspecified)	-15.6%	-0.3%	40.6	3.1%	29.6*
COc1ccc(-c2ncc3ccccn23)cc1	-25.5%	-22.0%	145.2*	-2.3%	41.4*
COC(=O)c1ccc(OC(=O)c2ccncc2)cc1O	-3.2%	1.5%	17.9	-2.4%	-1.6
CC1CCCC(C)N1/N=C/c1ccc(Cl)cc1 (stereo unspecified)	-5.2%	-4.0%	2.9	10.0%	-2.2
CC(=O)N1C2(C=CC1(C)C(=O)NCc1cc(F)cc(C(F)(F)F)c1)CCCCC2 (stereo unspecified)	-6.8%	/	/	/	/
COc1ccc(O)c(-c2cc(-c3ccc(F)cc3)n[nH]2)c1	8.0%	0.4%	116.4*	-57.1%	50.3*
SMILES	Giardia FBPA inh	LmPK inh	Shiga inhibitor	NS1 inh	Cycloheximide cs
CC(C)CCNC(=O)C(=O)Nc1ccccc1	1.6%	-8.8%	162.0*	/	45.1*
COc1ccc(OC)c(S(=O)(=O)Nc2cccc(C(C)=O)c2)c1	5.5%	0.3%	7.1	4.2%[9.22 µM]	-1.7
O=S(=O)(c1ccc(C(F)(F)F)cc1)N1CCN(CCc2ccccc2)CC1	7.9%	0.1%	-5.8	-3.7%	-4.7
Cc1ccnc(NS(=O)(=O)c2ccc(NS(=O)(=O)c3cc(Cl)ccc3Cl)cc2)n1	-4.9%	5.5%	-7.1	2.9%	3.8
CCN(CC)c1ccc(/C=N/NC(=O)c2ccccn2)cc1	-22.1%	-14.3%	44.5*	-6.6%	26.0*
CCOC(=O)c1sc2ncnc(NCC(c3cccs3)N(C)C)c2c1C (stereo unspecified)	11.0%	11.8%	40.2	-0.4%	24.0*
CCN1C(=NCCCOC(C)C)N[C@@H](CCc2ccccc2)[C@H](C(=O)NCCCOC(C)C)[C@H]1C	-11.8%	-3.3%	-5.8	1.5%	-2.9
CC(=O)c1cnc(Nc2cccc(Cl)c2Cl)s1	0.4%	-12.6%	81.2*	-7.6%	37.2*
Cc1cccc2nc(CSc3ccccc3C(=O)O)cn12	-28.3%	1.6%	-5.4	15.4%	9.4
COC(=O)c1ccc2nc(NC(=O)C(C)C)sc2c1	2.8%	1.5%[11.5 µM]	97.9*	/	51.9*
